This note sets out measurements from ChEMBL document CHEMBL1961873, “Compounds: GSK PKIS; Assays: Nanosyn kinase panel” (2012).

Assay [1] has as its target Glycogen synthase kinase-3 beta (Homo sapiens) (UniProt P49841). The settings on record: at 1 µM.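 Further: reported values are mean percent inhibition of GSK3B.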
In assay [2] the target is Homeodomain-interacting protein kinase 1 (Homo sapiens) (UniProt Q86Z02). Conditions: at 0.1 µM.
For assay [3] the target is unchanged. The settings on record: at 1 µM.
Assay [4] has as its target T1, Homeodomain-interacting protein kinase 4 (Homo sapiens) (UniProt Q8NE63).
T1 sequence (whole entry): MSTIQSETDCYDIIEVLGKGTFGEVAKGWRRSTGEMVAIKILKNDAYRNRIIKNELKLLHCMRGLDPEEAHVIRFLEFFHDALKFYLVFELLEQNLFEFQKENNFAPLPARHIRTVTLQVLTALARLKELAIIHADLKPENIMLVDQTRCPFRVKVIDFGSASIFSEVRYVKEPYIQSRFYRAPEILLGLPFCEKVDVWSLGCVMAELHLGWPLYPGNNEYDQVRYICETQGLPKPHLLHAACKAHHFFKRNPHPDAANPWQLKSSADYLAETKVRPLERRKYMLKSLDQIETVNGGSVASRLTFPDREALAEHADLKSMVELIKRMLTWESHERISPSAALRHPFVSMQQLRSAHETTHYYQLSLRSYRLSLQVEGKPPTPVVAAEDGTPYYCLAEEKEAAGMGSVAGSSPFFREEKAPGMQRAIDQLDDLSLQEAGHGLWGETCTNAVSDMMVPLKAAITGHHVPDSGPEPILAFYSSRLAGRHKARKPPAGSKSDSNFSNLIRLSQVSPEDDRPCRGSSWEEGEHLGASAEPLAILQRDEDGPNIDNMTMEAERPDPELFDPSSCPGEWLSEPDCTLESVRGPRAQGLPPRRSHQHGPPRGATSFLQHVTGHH
Conditions: at 0.1 µM.

The target in assay [5] is T1, Homeodomain-interacting protein kinase 4 (Homo sapiens). The settings on record: at 1 µM.
For assay [6], the target named is Mitogen-activated protein kinase 9 (Homo sapiens) (UniProt P45984). Conditions: at 0.1 µM.
The target is the same in assay [7]. Conditions: at 1 µM.
Assay [8] concerns the target Mitogen-activated protein kinase 1 (Homo sapiens) (UniProt P28482). Conditions: at 0.1 µM.
Assay [9] has the same target. Conditions: at 1 µM.
Assay [10] has as its target Mitogen-activated protein kinase 3 (Homo sapiens) (UniProt P27361). The settings on record: at 0.1 µM.
For assay [11] the target is unchanged. Conditions: at 1 µM.
Assay [12] has as its target SRSF protein kinase 3 (Homo sapiens) (UniProt Q9UPE1). The settings on record: at 0.1 µM.
Assay [13] has the same target. The settings on record: at 1 µM.
For assay [14], the target named is Mitogen-activated protein kinase 14 (Homo sapiens) (UniProt Q16539). Conditions: at 0.1 µM.
Assay [15] has the same target. The settings on record: at 1 µM.
Assay [16] deals with Mitogen-activated protein kinase 11 (Homo sapiens) (UniProt Q15759). Conditions: at 0.1 µM.
Assay [17] shares this target. The settings on record: at 1 µM.
Assay [18] concerns the target T2, Mitogen-activated protein kinase 13 (Homo sapiens) (UniProt O15264).
T2 sequence (whole entry): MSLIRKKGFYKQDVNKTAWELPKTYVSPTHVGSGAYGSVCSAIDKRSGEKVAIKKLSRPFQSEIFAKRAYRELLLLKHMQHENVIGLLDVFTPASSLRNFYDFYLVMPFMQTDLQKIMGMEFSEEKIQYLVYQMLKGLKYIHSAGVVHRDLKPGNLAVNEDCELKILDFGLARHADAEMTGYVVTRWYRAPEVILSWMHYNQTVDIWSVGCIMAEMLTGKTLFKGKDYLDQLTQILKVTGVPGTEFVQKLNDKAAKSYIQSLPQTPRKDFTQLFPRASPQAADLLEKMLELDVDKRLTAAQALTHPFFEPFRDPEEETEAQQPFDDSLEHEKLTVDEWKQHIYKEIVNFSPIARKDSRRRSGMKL
The settings on record: at 0.1 µM.

For assay [19], the target named is T2, Mitogen-activated protein kinase 13 (Homo sapiens). Conditions: at 1 µM.
For assay [20], the target named is T3, Mitogen-activated protein kinase 12 (Homo sapiens) (UniProt P53778).
T3 sequence (whole entry): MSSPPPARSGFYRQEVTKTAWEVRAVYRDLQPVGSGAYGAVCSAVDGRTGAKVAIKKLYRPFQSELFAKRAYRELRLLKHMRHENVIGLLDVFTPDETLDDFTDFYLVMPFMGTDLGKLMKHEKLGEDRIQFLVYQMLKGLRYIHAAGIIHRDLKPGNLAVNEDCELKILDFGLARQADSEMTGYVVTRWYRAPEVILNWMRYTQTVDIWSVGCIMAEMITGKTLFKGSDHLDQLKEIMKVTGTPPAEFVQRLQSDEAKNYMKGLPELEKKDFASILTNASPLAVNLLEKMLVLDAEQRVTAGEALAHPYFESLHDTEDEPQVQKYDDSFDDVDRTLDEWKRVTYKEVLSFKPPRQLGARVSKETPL
The settings on record: at 0.1 µM.

Molecules are shown by their SMILES.

SRSF protein kinase 3 (Homo sapiens), sequence (Q9UPE1 whole entry): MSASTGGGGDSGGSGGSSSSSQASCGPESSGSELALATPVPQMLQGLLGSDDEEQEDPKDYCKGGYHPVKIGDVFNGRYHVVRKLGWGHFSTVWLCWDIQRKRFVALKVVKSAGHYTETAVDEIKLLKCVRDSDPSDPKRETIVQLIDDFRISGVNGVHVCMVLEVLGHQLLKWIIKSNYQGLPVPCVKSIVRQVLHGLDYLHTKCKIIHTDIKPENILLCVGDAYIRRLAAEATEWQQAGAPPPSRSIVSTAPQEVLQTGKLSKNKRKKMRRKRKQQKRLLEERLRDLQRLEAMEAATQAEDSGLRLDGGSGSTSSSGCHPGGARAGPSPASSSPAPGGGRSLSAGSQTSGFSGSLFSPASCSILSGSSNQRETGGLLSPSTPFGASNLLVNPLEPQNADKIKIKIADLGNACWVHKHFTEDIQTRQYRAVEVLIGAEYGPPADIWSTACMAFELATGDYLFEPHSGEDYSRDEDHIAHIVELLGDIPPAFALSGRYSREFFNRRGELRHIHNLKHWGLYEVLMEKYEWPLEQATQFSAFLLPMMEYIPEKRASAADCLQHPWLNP
Glycogen synthase kinase-3 beta (Homo sapiens), sequence (P49841 whole entry, looked up): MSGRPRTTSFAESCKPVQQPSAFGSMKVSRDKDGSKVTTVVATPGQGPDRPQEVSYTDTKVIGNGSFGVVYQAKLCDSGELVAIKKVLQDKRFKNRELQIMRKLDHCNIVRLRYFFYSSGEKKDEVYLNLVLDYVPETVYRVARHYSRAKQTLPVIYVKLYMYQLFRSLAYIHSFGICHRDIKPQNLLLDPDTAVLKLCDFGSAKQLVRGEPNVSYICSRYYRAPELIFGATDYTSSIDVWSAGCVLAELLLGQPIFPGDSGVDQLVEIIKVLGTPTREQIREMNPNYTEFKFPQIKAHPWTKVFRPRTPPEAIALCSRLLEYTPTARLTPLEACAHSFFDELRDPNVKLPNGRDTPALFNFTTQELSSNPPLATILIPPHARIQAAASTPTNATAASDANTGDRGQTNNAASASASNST
Mitogen-activated protein kinase 11 (Homo sapiens), sequence (Q15759 whole entry): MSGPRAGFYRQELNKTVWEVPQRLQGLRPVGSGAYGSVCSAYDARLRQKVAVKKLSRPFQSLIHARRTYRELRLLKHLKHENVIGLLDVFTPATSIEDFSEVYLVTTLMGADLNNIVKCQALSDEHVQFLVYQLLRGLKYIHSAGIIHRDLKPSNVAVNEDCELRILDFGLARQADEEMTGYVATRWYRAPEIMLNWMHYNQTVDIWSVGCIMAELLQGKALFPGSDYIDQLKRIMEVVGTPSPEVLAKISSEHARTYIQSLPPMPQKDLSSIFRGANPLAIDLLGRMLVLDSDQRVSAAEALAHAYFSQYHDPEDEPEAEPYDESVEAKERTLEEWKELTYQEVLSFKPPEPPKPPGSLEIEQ
Mitogen-activated protein kinase 1 (Homo sapiens), sequence (P28482 whole entry): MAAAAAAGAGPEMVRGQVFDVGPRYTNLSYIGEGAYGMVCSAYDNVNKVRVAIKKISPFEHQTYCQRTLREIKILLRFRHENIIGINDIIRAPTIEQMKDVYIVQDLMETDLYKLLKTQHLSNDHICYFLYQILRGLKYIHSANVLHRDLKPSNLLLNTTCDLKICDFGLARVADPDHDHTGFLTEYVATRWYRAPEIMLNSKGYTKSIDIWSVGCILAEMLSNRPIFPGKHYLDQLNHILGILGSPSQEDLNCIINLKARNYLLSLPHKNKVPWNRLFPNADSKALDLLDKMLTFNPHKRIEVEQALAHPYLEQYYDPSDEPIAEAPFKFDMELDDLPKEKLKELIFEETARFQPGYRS
Mitogen-activated protein kinase 14 (Homo sapiens), sequence (Q16539 whole entry): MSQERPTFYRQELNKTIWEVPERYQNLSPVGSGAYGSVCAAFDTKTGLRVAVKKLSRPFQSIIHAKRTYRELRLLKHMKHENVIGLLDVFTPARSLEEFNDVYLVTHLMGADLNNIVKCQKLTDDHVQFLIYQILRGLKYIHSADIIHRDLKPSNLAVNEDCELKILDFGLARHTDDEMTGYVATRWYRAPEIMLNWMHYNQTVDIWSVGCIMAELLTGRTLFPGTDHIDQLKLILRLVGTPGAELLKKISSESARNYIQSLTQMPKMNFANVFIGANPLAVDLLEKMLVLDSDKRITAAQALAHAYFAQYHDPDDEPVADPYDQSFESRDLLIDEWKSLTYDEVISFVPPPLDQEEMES
Mitogen-activated protein kinase 9 (Homo sapiens), sequence (P45984 whole entry, looked up): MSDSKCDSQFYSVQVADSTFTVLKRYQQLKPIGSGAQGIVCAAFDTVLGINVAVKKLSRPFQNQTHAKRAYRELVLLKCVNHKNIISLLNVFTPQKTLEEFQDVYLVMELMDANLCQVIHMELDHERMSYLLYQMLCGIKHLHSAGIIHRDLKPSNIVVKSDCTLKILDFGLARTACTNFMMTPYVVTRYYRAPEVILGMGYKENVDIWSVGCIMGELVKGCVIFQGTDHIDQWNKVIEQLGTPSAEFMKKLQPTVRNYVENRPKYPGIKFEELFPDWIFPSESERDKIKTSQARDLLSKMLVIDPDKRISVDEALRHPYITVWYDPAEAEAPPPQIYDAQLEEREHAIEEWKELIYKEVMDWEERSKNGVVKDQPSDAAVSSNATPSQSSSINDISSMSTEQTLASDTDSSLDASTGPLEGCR
Homeodomain-interacting protein kinase 1 (Homo sapiens), sequence (Q86Z02 whole entry, looked up): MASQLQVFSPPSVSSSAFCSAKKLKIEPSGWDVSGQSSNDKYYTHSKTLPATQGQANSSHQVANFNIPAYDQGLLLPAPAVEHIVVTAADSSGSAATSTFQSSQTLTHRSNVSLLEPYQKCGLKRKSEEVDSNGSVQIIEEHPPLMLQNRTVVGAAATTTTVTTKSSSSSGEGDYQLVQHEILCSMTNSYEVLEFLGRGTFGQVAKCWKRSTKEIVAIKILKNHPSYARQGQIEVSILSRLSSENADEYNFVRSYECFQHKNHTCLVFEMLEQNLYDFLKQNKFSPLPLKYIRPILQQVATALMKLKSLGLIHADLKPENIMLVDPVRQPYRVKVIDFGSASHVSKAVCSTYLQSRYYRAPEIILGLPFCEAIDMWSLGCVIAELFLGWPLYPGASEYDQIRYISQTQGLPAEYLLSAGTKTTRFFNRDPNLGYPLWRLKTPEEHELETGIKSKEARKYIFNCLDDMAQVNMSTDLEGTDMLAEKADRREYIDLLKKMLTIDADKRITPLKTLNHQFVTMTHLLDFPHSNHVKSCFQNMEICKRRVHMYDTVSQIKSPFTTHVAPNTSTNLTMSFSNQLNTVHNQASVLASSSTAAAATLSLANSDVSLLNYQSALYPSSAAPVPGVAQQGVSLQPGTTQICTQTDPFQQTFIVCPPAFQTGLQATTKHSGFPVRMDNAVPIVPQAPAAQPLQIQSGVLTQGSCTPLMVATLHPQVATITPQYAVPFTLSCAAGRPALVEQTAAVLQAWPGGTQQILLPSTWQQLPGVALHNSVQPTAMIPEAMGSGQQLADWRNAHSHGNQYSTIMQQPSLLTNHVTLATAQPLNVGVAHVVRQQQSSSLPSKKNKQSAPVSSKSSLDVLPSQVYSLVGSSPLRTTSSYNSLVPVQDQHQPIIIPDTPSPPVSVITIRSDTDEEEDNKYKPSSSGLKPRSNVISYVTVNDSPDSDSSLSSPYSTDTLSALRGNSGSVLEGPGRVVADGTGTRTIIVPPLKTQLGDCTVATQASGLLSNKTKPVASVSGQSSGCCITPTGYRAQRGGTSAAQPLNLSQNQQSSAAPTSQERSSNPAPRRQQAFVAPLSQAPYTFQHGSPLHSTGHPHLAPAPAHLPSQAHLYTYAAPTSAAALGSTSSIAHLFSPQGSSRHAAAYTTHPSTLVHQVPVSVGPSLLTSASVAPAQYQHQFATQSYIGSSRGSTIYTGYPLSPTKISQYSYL
Mitogen-activated protein kinase 3 (Homo sapiens), sequence (P27361 whole entry): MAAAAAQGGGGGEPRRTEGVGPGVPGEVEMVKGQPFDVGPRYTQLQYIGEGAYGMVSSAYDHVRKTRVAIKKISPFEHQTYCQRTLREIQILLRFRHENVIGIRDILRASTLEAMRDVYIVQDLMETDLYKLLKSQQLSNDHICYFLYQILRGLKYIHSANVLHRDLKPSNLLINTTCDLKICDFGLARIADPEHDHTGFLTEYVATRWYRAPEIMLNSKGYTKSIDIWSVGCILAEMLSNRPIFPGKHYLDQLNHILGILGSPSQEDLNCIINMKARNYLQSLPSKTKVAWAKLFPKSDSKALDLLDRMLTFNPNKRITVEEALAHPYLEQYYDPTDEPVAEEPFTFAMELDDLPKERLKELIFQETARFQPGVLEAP

For `NS(=O)(=O)c1ccc(N/N=C2\C(=O)Nc3ccc(C(=O)NCCCn4ccnc4)cc32)cc1`, the inhibition (in general, the relative decrease from the control value, in per cent) was 77.7% in assay [1]; 4.8% in assay [2]; 34.3% in assay [3]; 3.92% in assay [4]; 17.6% in assay [5]; 6.1% in [6]. Besides, the inhibition in assay [7] is 10.9%; in assay [8], 9.89%; in assay [9] it was 38.5%; in [10], 5.16%; in assay [11] it was 15.9%; in assay [12], -1.4%. Besides, the inhibition is 0.48% in assay [13]; 1.52% in assay [14]; 7.84% in assay [15]; 5.07% in [16]; 9.47% in assay [17]; 1.23% in assay [18]. Moreover, the inhibition in assay [19] was 6.17%; in assay [20] it was 2.29%.
As to `O=C(Nc1n[nH]c2nc(-c3ccco3)ccc12)C1CC1`, the inhibition in assay [2] is 0.14%; in [3] it was 1.4%; in [4], 2.3%; in assay [5], 6.99%; in [6], 0.84%; in assay [7], 2.1%. Moreover, the inhibition came to 0.04% in [8]; 0.76% in [9]; 0.6% in assay [10]; 1.35% in [11]; 0.39% in assay [12]; 4.26% in [13]. In addition, the inhibition in assay [14] is 1.96%; in assay [15] it was 5.5%; in assay [16] it was 1.81%; in [17], 1.59%; in [18] it was 1.26%; in [19], 1.37%. In assay [20], the inhibition worked out at 5.77%.
For the molecule `Cc1ccc(NC(=O)c2ccoc2)cc1-c1ccc(C(=O)NCC2CC2)cc1`, the inhibition in assay [1] is -0.68%; in assay [2], -3.48%; in assay [3], 0.37%; in assay [4], 0.84%; in assay [5], 0.22%; in [6], 3.16%. Further, the inhibition is 2.57% in assay [7]; 3.2% in assay [8]; 3.37% in assay [9]; 2.67% in assay [10]; 2.32% in [11]; -2.54% in assay [12]. The inhibition is -1.92% in [13]; 27.8% in [16]; 61.2% in [17]; 2.82% in assay [18]; 0.81% in assay [19]; 2.37% in assay [20].
Take `Cc1ccc(C(=O)NC(C)C)cc1-c1ccc(C(=O)NCC2CC2)cc1`: the inhibition was 3.01% in assay [1]; -2.55% in assay [2]; 1.88% in assay [3]; 0.31% in assay [4]; 3.79% in assay [5]; -1.51% in assay [6]. The inhibition in assay [7] is -0.22%; in assay [8], -3.93%; in [9], -4.45%; in assay [10], -2.87%; in [11], -0.93%; in assay [12] it was 1.71%. For the same molecule, the inhibition in assay [13] is -0.59%; in [16] it was 4.42%; in assay [17], 37%; in [18] it was -4.48%; in assay [19], -4.39%; in assay [20] it was -2.72%.
As to `Fc1ccc(-c2ncn(C3CCNCC3)c2-c2ccnc(Oc3ccc(F)c(F)c3)n2)cc1`, the inhibition is 2.53% in assay [1]; -6.31% in assay [2]; -2.14% in [3]; 0.46% in assay [4]; 1.77% in assay [5]; 4.93% in [8]. Further, the inhibition in assay [9] is 6.35%; in [10], 3.84%; in assay [11], 6.51%; in assay [12], -3.83%; in assay [13], -1.43%.
Consider `Nc1nccc(-c2c(-c3ccc(F)cc3)ncn2C2CCC(O)CC2)n1` (stereo unspecified), for which the inhibition was 14.1% in [1]; 2.2% in [2]; 4% in [3]; 1.22% in assay [4]; 3.26% in assay [5]; 9.42% in assay [6]. Moreover, the inhibition in assay [7] is 53.3%; in assay [9], -2.72%; in assay [10] it was -0.59%; in assay [11], 0%; in [12], 1.14%; in assay [13], 0.84%. Also, the inhibition in assay [14] was 70.8%; in assay [15], 92.5%; in assay [16] it was 14.9%; in assay [17] it was 62.2%; in assay [18], 0.18%; in assay [19] it was -2.89%. Further, the inhibition in assay [20] was -3.41%.
As to `N#Cc1ccc(Oc2nccc(-c3c(-c4ccc(F)cc4)ncn3C3CCNCC3)n2)cc1`, the inhibition in assay [1] is 1.96%; in assay [2], -4.47%; in assay [3], -6.22%; in assay [4], -0.7%; in assay [5] it was -0.61%; in assay [8], 4.87%. The inhibition in assay [9] is 6.51%; in assay [10] it was 6.9%; in assay [11], 6.42%; in assay [12], -1.55%; in [13], -0.03%.
